Our source for the outcome values is PubChem BioAssay (Tox21).

Records with an inconclusive call do not appear. The source made the active and inactive calls. The call rests on the fitted dose curve.

This test can be described thus: qHTS assay to identify small molecule agonists of the endoplasmic reticulum stress response signaling pathway - cell viability counter screen (AID 1159517). Further: nearly all actives have a fitted effect of over 50% in size. The note with it: ESRE-bla HeLa viability, CellTiter-Glo luminescence, 5 h; series mostly up to 61 µM. The text has this:
U.S. Tox21 Program National Center for Advancing Translational Sciences [NCATS] NIH Chemical Genomics Center [NCGC] U.S. Environmental Protection Agency [EPA] National Institutes of Environmental Health Sciences [NIEHS] National Toxicology Program [NTP] U.S. Food and Drug Administration [FDA] Tox21 Assay Overview: Endoplasmic Reticulum (ER) plays an important role in cellular signaling, protein folding/maturation, stress response, lipid biosynthesis, calcium storage and release etc. Under stress conditions, proteins in ER misfold or unfold, and leading to the expression of ER stress responsive genes. ER stress has been associated with a variety of pathophysiological conditions such as cancer, inflammation, neurodegenerative diseases, diabetes, ischemic heart disease etc. To identify the compounds that induce ER stress response, an ER stress reporter cell line, CellSensor ESRE-bla HeLa (Life Technologies, Carlsbad, CA) containing a beta-lactamase reporter gene under control of the Endoplasmic reticulum Stress Response Element (ESRE) was used to screen Tox21 10K compound library. The cytotoxicity of the Tox21 compound library against the ESRE-bla HeLa cell line was tested in parallel by measuring cell viability using the CellTiter-Glo assay in the same wells.
Tox21 Assay Protocol Summary: ESRE-bla HeLa cells were dispensed at 1,500 cells/6 uL of assay medium per well into black wall/clear-bottom 1536-well plates using a Multidrop Combi (ThermoFisher Scientific, Waltham, MA) dispenser. After the assay plates were incubated at 37 C and 5% CO2 for an overnight, 23 nL of compounds dissolved in DMSO, positive controls or DMSO only was transferred to the assay plate by a Pintool station (Kalypsys, San Diego, CA). The assay plates were incubated at 37 C and 5% CO2 for 5 hr. One uL of LiveBLAzer B/G FRET substrate (Life Technologies) was added using a FRD (Flying Reagent Dispenser, Aurora Discovery, San Diego, CA) and the plates were incubated at room temperature for 2 hr. Fluorescence intensity (405 nm excitation, 460 nm and 530 nm emissions) was measured using an Envision plate reader (PerkinElmer, Shelton, CT). For cytotoxicity, 4 ul/well of CellTiter-Glo reagent was added into the assay plates using an FRD. After 30 min incubation at room temperature, the luminescence intensity was measured using a ViewLux plate reader (PerkinElmer).
Turning to `CCCC(C)CC` (stereo not given), the outcome was inactive.
Take `O=C(Nc1cccc(C2=NCCN2)c1)Nc1cccc(C2=NCCN2)c1`: the outcome was inactive.
In the case of `O=C1OC(=O)c2ccccc21`, the molecule was called inactive.
The value for `CCCCCCCCCCCCCCCCCCN(C)C` was “inactive”; that for `Cc1cccc(C(=O)O)c1[N+](=O)[O-]` was “inactive”.
With `CCCCCCCCOC(C)=O`, the outcome was inactive.
The value for `CCCOC(=O)CCCCC(=O)OCCC` was “inactive”; that for `CCNC(=O)/C=C/c1cccc(Br)c1` was “inactive”.
`N#CCCOCCOCCC#N`: the molecule was classed as inactive.
`CCCCC(CC)COC(=O)c1ccccc1` (stereo not given): the molecule was called inactive.
For the molecule `CCc1nccnc1C`, the result was inactive.
With `C=C(C)C(=O)OC1CC(C)CC(C)(C)C1` (stereo not given), the outcome was inactive.
With `CCC(O)C(C)(C)C` (stereo not given), the outcome was inactive.
The value for `CCOC(=O)CCCCCCCCC(=O)OCC` was “inactive”; that for `CC(=O)OC(C(=O)c1ccccc1)c1ccccc1` (stereo not given) was “inactive”.
For `CN(C)CCCNCCC#N`, the call was inactive.
The value for `Cc1ncc([N+](=O)[O-])n1CC(O)CCl` (stereo not given) was “inactive”; that for `Cc1c(C(C)C)c(=O)n(-c2ccccc2)n1C` was “inactive”; that for `O=C(O)c1c(Cl)ccc(Cl)c1Cl` was “inactive”.
Consider `CCN(Cc1cccc(S(=O)(=O)O)c1)c1ccccc1`, for which the result was inactive.
Turning to `Nc1ccc(S(=O)(=O)NC(=O)c2ccccc2)cc1`, the result was inactive.
`COc1ccc(NS(=O)(=O)c2ccc(N)cc2)nn1`: the molecule was called inactive.
For `O=S(=O)(O)c1cc(O)ccc1O`, the call was inactive.
As for `CN(C1CCCCC1)S(=O)(=O)c1ccccc1N`, the entry is “inactive”; as for `CCCCCCCC[Si](OCC)(OCC)OCC`, “inactive”.
Regarding `CCC(=O)c1ccc(O)cc1`, the outcome was inactive.
As for `Nc1ccc(S(=O)(=O)Nc2ccccn2)cc1`, the molecule was called inactive.
For the molecule `CN[C@@H]1[C@@H](O)[C@@H](O[C@@H]2[C@H](O)[C@H](O[C@H]3OC(CN)=CC[C@H]3N)[C@@H](N)C[C@H]2N)OCC1(C)O` (stereo not given in full), the molecule was called inactive.
As for `CCC1Nc2cc(Cl)c(S(N)(=O)=O)cc2S(=O)(=O)N1` (stereo not given), the entry is “inactive”; as for `CC(C)(CO)[C@@H](O)C(=O)NCCCO`, “inactive”; as for `Cc1nc2n(c(=O)c1CCN1CCC(C(=O)c3ccc(F)cc3)CC1)CCS2`, “inactive”.
Regarding `CC(C)C(=O)c1ccccc1`, the molecule was classed as inactive.
Turning to `COCC(=O)Nc1c(I)c(C(=O)NCC(O)CO)c(I)c(C(=O)N(C)CC(O)CO)c1I` (stereo not given), the molecule was called inactive.
Turning to `C=C[Si](C)(C)O[Si](C)(C)C=C`, the call was inactive.
In the case of `C=CCOc1c(Br)cc(C(C)(C)c2cc(Br)c(OCC=C)c(Br)c2)cc1Br`, the molecule was classed as inactive.
For `CC(=O)OCCCc1ccccc1`, the outcome was inactive.
As to `CC1=NN(c2ccc(S(=O)(=O)O)cc2)C(=O)C1N=Nc1ccccc1` (stereo not given), the molecule was classed as inactive.
Regarding `C=CC(C)(O)CC/C=C(\C)CC` (stereo not given), the molecule was called inactive.
The value for `O=C(O)CCNC(=O)c1ccccc1` was “inactive”; that for `CC(C)COC(=O)CCCCC(=O)OCC(C)C` was “inactive”.
